# A number with no mark means an inactive call. Records with an inconclusive call do not appear. Entries that show only a call come without a potency. The source made the active and inactive calls. Unless noted, the call rests on the fitted dose curve; in most records, active means well fitted curve in the direction sought with a large enough effect in the repeat runs; inconclusive means weak or mixed curves; inactive means no such curve, though single readings can be large; an effect the other way counts as inactive or inconclusive.
# Columns and labels:
# [1] = qHTS assay to identify small molecule antagonists of the glucocorticoid receptor (GR) signaling pathway - cell viability counter screen (AID 720693); further: nearly all actives have a fitted effect of over 55% in size
# [2] = qHTS assay for identifying genotoxic compounds that show differential cytotoxicity against isogenic chicken DT40 cell lines with known DNA damage response pathways - wild type cell line (AID 743012); further: nearly all actives have a fitted effect of over 60% in size; further: potency means the concentration at half of the fitted maximal effect
# Procedure, shortened: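 Parental DNA repair-proficient DT40 cells, 300 per well, were pre-incubated ~0.5 h at 37 C/5% CO2, pin-dosed with compounds in DMSO, then incubated 40 h. Viability was read as CellTiter-Glo luminescence after 30 min at room temperature.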
# [3] = qHTS assay for identifying genotoxic compounds that show differential cytotoxicity against isogenic chicken DT40 cell lines with known DNA damage response pathways - Rad54/Ku70 mutant cell line (AID 743015); further: nearly all actives have a fitted effect of over 60% in size; further: potency means the concentration at half of the fitted maximal effect
# [4] = qHTS assay to identify small molecule antagonists of the androgen receptor (AR) signaling pathway - cell viability counter screen (AID 743033; further: nearly all actives have a fitted effect of over 45% in size)
# [5] = qHTS assay to identify small molecule antagonists of the androgen receptor (AR) signaling pathway using the MDA cell line - cell viability counter screen (AID 743041; further: nearly all actives have a fitted effect of over 45% in size; further: potency means the concentration at half of the fitted maximal effect)
# Procedure, shortened: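 R1881-driven MDA-kb2 AR-luc cells, 3,000/well, were dosed with library compounds for 16 h; cell health came from CellTiter-Fluor fluorescence in the reporter wells.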
# [6] = qHTS assay to identify small molecule antagonists of the estrogen receptor alpha (ER-alpha) signaling pathway - cell viability counter screen (AID 743074; calls by dose curve;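 further: HEK293 cells carrying ER-alpha-UAS-bla reporter stimulated with 17beta-estradiol; nearly all actives have a fitted effect of over 45% in size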)
# [7] = qHTS assay to identify small molecule antagonists of the estrogen receptor alpha (ER-alpha) signaling pathway using the BG1 cell line - cell viability counter screen (AID 743081);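 further: compound given together with 17beta-estradiol as the ER stimulus; nearly all actives have a fitted effect of over 45% in size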; further: potency means the concentration at half of the fitted maximal effect
# Aromatase (Homo sapiens) = Aromatase (Homo sapiens) (UniProt P11511); experiment: qHTS assay to identify aromatase inhibitors (AID 743083); further: series mostly up to about 70 µM; nearly all actives have a fitted effect of over 55% in size
# Sequence of Aromatase (Homo sapiens) (P11511 whole entry, looked up): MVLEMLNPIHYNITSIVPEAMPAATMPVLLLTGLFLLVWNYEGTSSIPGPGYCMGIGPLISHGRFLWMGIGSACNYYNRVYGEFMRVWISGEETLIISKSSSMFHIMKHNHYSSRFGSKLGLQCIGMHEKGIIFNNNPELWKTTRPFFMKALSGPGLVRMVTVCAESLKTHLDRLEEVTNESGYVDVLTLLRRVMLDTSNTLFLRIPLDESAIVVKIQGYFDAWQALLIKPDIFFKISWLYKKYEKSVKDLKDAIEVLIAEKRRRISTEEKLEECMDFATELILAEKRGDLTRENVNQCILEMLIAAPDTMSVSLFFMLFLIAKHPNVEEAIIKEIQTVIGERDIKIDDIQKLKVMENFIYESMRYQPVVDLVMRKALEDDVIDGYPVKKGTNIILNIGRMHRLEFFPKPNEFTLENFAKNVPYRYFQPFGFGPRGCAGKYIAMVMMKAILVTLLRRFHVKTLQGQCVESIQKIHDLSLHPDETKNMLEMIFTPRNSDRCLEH
# [8] = qHTS assay to identify aromatase inhibitors - cell viability counter screen (AID 743084);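 further: cells stimulated with testosterone during compound exposure; nearly all actives have a fitted effect of over 55% in size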
# [9] = qHTS assay for identifying genotoxic compounds that show differential cytotoxicity against isogenic chicken DT40 cell lines with known DNA damage response pathways - Rev3 mutant cell line (AID 743014); further: nearly all actives have a fitted effect of over 55% in size; further: potency means the concentration at half of the fitted maximal effect
# [10] = qHTS assay to identify small molecule antagonists of the thyroid receptor (TR) signaling pathway - cell viability counter screen (AID 743064); further: nearly all actives have a fitted effect of over 50% in size; further: potency means the concentration at half of the fitted maximal effect
# Procedure, shortened: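 Counter screen for cytotoxicity: compound plus T3 (1 nM final) on GH3.TRE-Luc cells, 23.5 h at 37 °C, then fluorescence viability readout with CellTiter-Fluor.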
# [11] = qHTS assay to identify small molecule antagonists of the thyroid receptor (TR) signaling pathway (AID 743065); further: nearly all actives have a fitted effect of over 55% in size; further: potency means the concentration at half of the fitted maximal effect
# Procedure, shortened: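 Antagonism measured as loss of luciferase signal in GH3 cells stably carrying a TRE-luciferase reporter, co-treated with compound and T3 (1 nM final) for 23.5 h at 37 C. Viability was read in the same well by CellTiter-Fluor.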
# [12] = test system: thyroid hormone receptor (rat, GH3 cells); experiment: qHTS assay to identify small molecule agonists of the thyroid receptor (TR) signaling pathway (AID 743066; calls by dose curve; further: potency means the concentration at half of the fitted maximal effect)
# [13] = target: Androgen receptor (Homo sapiens) (UniProt P10275); experiment: qHTS assay to identify small molecule agonists of the androgen receptor (AR) signaling pathway (AID 743036; active means well fitted activation curve with a large enough effect in the signal ratio in the repeat runs, with a control signal flat, not every such curve was filed as active; the % refers to the signal ratio)
# Sequence of Androgen receptor (Homo sapiens) (P10275 whole entry, looked up): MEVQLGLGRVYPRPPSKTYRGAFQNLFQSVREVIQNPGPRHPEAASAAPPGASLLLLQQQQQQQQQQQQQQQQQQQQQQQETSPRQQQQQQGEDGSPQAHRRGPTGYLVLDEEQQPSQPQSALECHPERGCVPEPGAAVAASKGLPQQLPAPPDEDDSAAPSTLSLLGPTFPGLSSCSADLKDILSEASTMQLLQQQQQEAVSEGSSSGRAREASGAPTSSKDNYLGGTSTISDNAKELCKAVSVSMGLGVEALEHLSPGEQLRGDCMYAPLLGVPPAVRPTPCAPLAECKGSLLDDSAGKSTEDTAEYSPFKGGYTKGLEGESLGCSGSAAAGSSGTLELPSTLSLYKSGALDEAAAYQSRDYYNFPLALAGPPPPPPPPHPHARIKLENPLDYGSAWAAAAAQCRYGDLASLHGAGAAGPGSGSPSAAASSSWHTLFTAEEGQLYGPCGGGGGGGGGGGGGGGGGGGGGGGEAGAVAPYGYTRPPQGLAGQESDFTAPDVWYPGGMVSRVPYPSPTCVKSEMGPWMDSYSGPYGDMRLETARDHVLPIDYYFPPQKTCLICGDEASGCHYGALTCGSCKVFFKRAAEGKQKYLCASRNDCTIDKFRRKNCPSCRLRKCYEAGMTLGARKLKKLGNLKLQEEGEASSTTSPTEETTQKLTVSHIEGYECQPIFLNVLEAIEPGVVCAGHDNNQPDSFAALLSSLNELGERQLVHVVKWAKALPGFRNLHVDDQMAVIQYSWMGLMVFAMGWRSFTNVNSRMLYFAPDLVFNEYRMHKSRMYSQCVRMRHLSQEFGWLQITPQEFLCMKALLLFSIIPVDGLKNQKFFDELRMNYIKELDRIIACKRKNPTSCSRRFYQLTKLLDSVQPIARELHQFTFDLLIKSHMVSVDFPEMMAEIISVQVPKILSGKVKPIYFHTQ
# Procedure, shortened: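 In this Tox21 qHTS, 2,000 HEK293 AR-bla cells per well were incubated with compounds for 16 h at 37C and 5% CO2. Fluorescence intensity was recorded 2 h after adding LiveBLAzer B/G FRET substrate at room temperature.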
# [14] = target: Androgen receptor (Homo sapiens) (UniProt P10275); experiment: qHTS assay to identify small molecule agonists of the androgen receptor (AR) signaling pathway using the MDA cell line (AID 743040; further: nearly all actives have a fitted effect of over 20% in size)
# Procedure, shortened: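 After a 5 h incubation at 37C and 0% CO2, MDA-kb2 reporter cells were dosed with compounds in DMSO and kept 16 h under the same conditions. Luciferase activity was then read as luminescence with ONE-Glo.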
# [15] = target: Androgen receptor (Homo sapiens) (UniProt P10275); experiment: qHTS assay to identify small molecule antagonists of the androgen receptor (AR) signaling pathway using the MDA cell line (AID 743042; further: nearly all actives have a fitted effect of over 55% in size)
# Procedure, shortened: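 Antagonist mode: compounds plus R1881 agonist added to MDA-kb2 AR-luc cells, incubated 16 h at 37C. Luciferase reporter luminescence quantified, with multiplexed CellTiter-Fluor readout for cell viability.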
# [16] = target: Estrogen receptor (Homo sapiens) (UniProt P03372); experiment: qHTS assay to identify small molecule antagonists of the estrogen receptor alpha (ER-alpha) signaling pathway (AID 743069; active means well fitted curve in the direction sought with a large enough effect in the signal ratio in the repeat runs, not every such curve was filed as active; the % refers to the signal ratio)
# Sequence of Estrogen receptor (Homo sapiens) (P03372 whole entry, looked up): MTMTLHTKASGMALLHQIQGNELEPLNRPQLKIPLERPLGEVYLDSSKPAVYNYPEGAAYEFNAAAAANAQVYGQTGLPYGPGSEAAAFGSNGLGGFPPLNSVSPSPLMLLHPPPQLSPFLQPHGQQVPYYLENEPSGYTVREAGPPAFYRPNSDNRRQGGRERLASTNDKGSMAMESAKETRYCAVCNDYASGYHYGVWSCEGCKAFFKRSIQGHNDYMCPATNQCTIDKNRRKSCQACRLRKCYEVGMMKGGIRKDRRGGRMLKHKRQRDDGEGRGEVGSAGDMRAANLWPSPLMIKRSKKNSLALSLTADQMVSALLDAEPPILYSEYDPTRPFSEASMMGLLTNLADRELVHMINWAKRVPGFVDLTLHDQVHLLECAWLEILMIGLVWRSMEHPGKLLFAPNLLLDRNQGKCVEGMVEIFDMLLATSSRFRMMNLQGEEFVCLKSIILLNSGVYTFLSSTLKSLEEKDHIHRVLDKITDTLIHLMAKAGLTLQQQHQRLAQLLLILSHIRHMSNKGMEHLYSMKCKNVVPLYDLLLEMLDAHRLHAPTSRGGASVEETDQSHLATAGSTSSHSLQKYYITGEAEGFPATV
# Procedure, shortened: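 Compound effects are measured against 17beta-estradiol stimulation in HEK293 cells with a UAS-controlled beta-lactamase reporter for ER-alpha. Exposure lasts 18 hr at 37C; LiveBLAzer B/G FRET substrate follows for 2 hr at room temperature.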
# [17] = target: Estrogen receptor (Homo sapiens) (UniProt P03372); experiment: qHTS assay to identify small molecule agonists of the estrogen receptor alpha (ER-alpha) signaling pathway (AID 743075; calls by dose curve)
# [18] = target: Estrogen receptor (Homo sapiens) (UniProt P03372); experiment: qHTS assay to identify small molecule agonists of the estrogen receptor alpha (ER-alpha) signaling pathway using the BG1 cell line (AID 743079); further: nearly all actives have a fitted effect of over 20% in size; further: potency means the concentration at half of the fitted maximal effect
# [19] = qHTS assay to identify small molecule antagonists of the estrogen receptor alpha (ER-alpha) signaling pathway using the BG1 cell line (AID 743080; calls by dose curve;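 further: BG1 cells stimulated with 17beta-estradiol alongside compound; series mostly up to about 70 µM; nearly all actives have a fitted effect of over 25% in size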)
# Procedure, shortened: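 BG1Luc4E2, endogenous ER-alpha, 4xERE-luc; 5 d charcoal-stripped FBS, phenol red free; 24 h plating; cpd + 17beta-estradiol 21.5 h, 37 C/5% CO2; CellTiter-Fluor viability 30 min, then ONE-Glo luciferase 30 min RT.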
SMILES,Potency [1],Potency [2],Potency [3],Potency [4],Potency [5],Potency [6],Potency [7],Potency (Aromatase (Homo sapiens)),Potency [8],Potency [9],Potency [10],Potency [11],Potency [12],outcome [13],Potency [14],Potency [15],Potency [16],Potency [17],Potency [18],Potency [19]
CC[C@@H](CO)NCCN[C@@H](CC)CO,inactive,inactive,inactive,inactive,inactive,inactive,inactive,inactive,inactive,,,,,,,,,,,
CC(C)COC(=O)c1ccc(O)cc1,inactive,inactive,,,inactive,inactive,inactive,inactive,inactive,inactive,inactive,inactive,inactive,,,,,,,
CCC(CO)(CO)CO,inactive,inactive,,inactive,inactive,inactive,inactive,inactive,inactive,,inactive,inactive,inactive,inactive,inactive,inactive,inactive,inactive,inactive,inactive
COC(=O)CC(C(C)=O)C(=O)OC (configuration not stated),inactive,inactive,inactive,inactive,inactive,inactive,inactive,inactive,inactive,,,inactive,inactive,inactive,inactive,inactive,inactive,inactive,inactive,inactive
CC(=O)NCCO,inactive,inactive,inactive,inactive,inactive,inactive,inactive,inactive,inactive,,inactive,inactive,inactive,,,,,,,
O=C1[C@@H]2[C@H]3CC[C@H](C3)[C@@H]2C(=O)N1CCCCN1CCN(c2ncccn2)CC1,inactive,inactive,,inactive,inactive,inactive,inactive,inactive,inactive,inactive,,,,,,,inactive,inactive,inactive,inactive
CCCCCCC(O)CCCCCCCCCCC(=O)OC (configuration not stated),inactive,inactive,68.6 µM (active),inactive,inactive,inactive,inactive,,,,inactive,inactive,inactive,,,,,,,
CC(=O)C(=O)CC(C)C,inactive,inactive,inactive,inactive,inactive,inactive,inactive,inactive,inactive,,inactive,inactive,inactive,,,,inactive,inactive,34.2 µM (active),inactive
CCC(CO)(CO)[N+](=O)[O-],inactive,inactive,inactive,inactive,inactive,inactive,inactive,inactive,inactive,,inactive,inactive,inactive,,,,inactive,inactive,inactive,inactive
CCCCCCC(O)CCOC(C)=O (configuration not stated),inactive,inactive,inactive,inactive,inactive,inactive,inactive,inactive,inactive,,inactive,inactive,inactive,,,,,inactive,inactive,inactive
CC(=O)OC(C)C[N+](C)(C)C (configuration not stated),inactive,,inactive,inactive,inactive,inactive,inactive,inactive,inactive,inactive,inactive,,,,,,,inactive,inactive,inactive
CC(=O)OCCC(C)CC(C)(C)C (configuration not stated),,inactive,inactive,,inactive,inactive,inactive,inactive,inactive,inactive,,inactive,24.3 µM (active),,,,inactive,inactive,inactive,inactive
CNC1CCCN(c2c(F)cc3c(=O)c(C(=O)O)cn(C4CC4)c3c2OC)C1 (configuration not stated),inactive,,inactive,inactive,inactive,inactive,inactive,inactive,inactive,inactive,,inactive,inactive,,,,,inactive,inactive,inactive
CC(C)C(O)C(C)(C)CO (configuration not stated),,inactive,inactive,inactive,inactive,inactive,inactive,inactive,inactive,inactive,,inactive,inactive,,,,,inactive,inactive,inactive
CO[C@@H]1[C@@H](OC)[C@H](C)[C@@](O)(CC(=O)O)O[C@H]1[C@H](C)[C@H]1O[C@@]2(CC[C@@](C)([C@H]3CC[C@@](C)([C@@H]4O[C@@H]([C@H]5O[C@](C)(O)[C@H](C)C[C@@H]5C)C[C@@H]4OC4C[C@H](OC)[C@@H](OC)[C@H](C)O4)O3)O2)C[C@H](O)[C@H]1C (some centres not stated),,0.168 µM (active),0.211 µM (active),,1.06 µM (active),,2.98 µM (active),inactive,,0.15 µM (active),0.422 µM (active),0.335 µM (active),,,,,,inactive,,
CCCCCCCCCCCSCC(=O)O,,inactive,inactive,inactive,inactive,inactive,inactive,inactive,inactive,inactive,,,,,,,,inactive,,inactive
COC(=O)c1sccc1S(N)(=O)=O,inactive,,inactive,inactive,inactive,inactive,inactive,inactive,inactive,,inactive,inactive,inactive,,,,inactive,inactive,inactive,inactive
O=C(Oc1ccccc1)c1ccc2ccccc2c1O,inactive,,48.6 µM (active),,inactive,inactive,inactive,inactive,inactive,54.5 µM (active),,,inactive,inactive,inactive,inactive,inactive,inactive,,

# From PubChem BioAssay (Tox21)
